The values that follow come from PubChem BioAssay (NCATS).

Structures are written as SMILES. Values without a mark were called inactive. Calls come from the whole dose curve; as a rule, active = well fitted curve in the direction sought with a large enough effect; inconclusive = small, poorly fitted or top-dose-only effect, or effect the other way, or another doubt; inactive = no such curve, though single readings can be large or run the other way.

The assay in a line: Inducers of the Endoplasmic Reticulum Stress Response (ERSR) in human glioma: Validation (AID 504836). Note: 0% is about no effect. The conditions noted are these: human glioma cells, ER stress response reporter; series mostly up to 38.3 µM; activation: at the top concentration. The gist of the method:
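ERSR induction read as luciferase luminescence (Bright-Glo, 10 min at room temperature) in stably transfected human U87-MG glioma cells exposed to compounds for 16 h, using GRP78 as sensor.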
Regarding `COCCCC/C(=N\OCCN)c1ccc(C(F)(F)F)cc1`, the “activation” value is -0.72%.
Regarding `CC1=C(/C=C/C(C)=C/C=C/C(C)=C/C(=O)Nc2ccc(O)cc2)C(C)(C)CCC1`, the “activation” value was -5.47%.
As for `C[C@H]1c2cccc(O)c2C(O)=C2C(=O)[C@]3(O)C(O)=C(C(N)=O)C(=O)[C@@H](N(C)C)[C@@H]3[C@@H](O)[C@@H]21`, the figure is 5.6%.
With `CC[N+](C)(C)c1cccc(O)c1`, the “activation” value is -2.23%.
As for `COc1ccc([C@@H]2Sc3ccccc3N(CCN(C)C)C(=O)[C@@H]2OC(C)=O)cc1`, the figure is 1.19%; as for `COc1cc2nc(N3CCN(C(=O)C4COc5ccccc5O4)CC3)nc(N)c2cc1OC` (stereo not given), -3%; as for `CC12CC3CC(C)(C1)CC(N)(C3)C2`, -2.99%.
As for `CNCCCN1c2ccccc2CCc2ccccc21`, the figure is -1.95%; as for `CN(C)c1nc(N(C)C)nc(N(C)C)n1`, 2.76%.
As for `O=C(c1ccc(OCCN2CCCCC2)cc1)c1c(-c2ccc(O)cc2)sc2cc(O)ccc12`, the “activation” value is 2.09%.
As for `CC(CN1c2ccccc2Sc2ccccc21)N(C)C` (stereo not given), the figure is 0.728%.
With `COc1ccccc1OCC(O)CN1CCN(CC(=O)Nc2c(C)cccc2C)CC1` (stereo not given) the figure was 1.07%.
As for `OCCN1CCN(CCCN2c3ccccc3Sc3ccc(Cl)cc32)CC1`, the figure is -1.56%.
In the case of `Cc1cccc(C)c1OCC(C)N` (stereo not given), the “activation” value was -5.14%.
With `CCOC(=O)c1ncn2c1CN(C)C(=O)c1cc(F)ccc1-2` the figure was -2.47%.
As for `CNC1(C)C2CCC(C2)C1(C)C` (stereo not given), the figure is -2.89%; as for `CCN(CC)CCCC(C)Nc1ccnc2cc(Cl)ccc12` (stereo not given), -1.94%; as for `NC(=O)NO`, -2.42%.
With `NS(=O)(=O)c1cc2c(cc1Cl)NC=NS2(=O)=O` the figure was 0.848%.
As to `CCC1(c2ccccc2)C(=O)NCNC1=O`, the “activation” value was -2.39%.
